This passage reports log2 fold change results from the supplement of paper PMC10849652.

About 7,900 targets were measured; listed, in parts, are those with a hit and a random draw of the rest. About 0.6% of all pairs of compound and target were hits. Unmarked numbers belong to inactive results.

Sequence of UniProt Q6UUV7 (Q6UUV7 whole entry, looked up): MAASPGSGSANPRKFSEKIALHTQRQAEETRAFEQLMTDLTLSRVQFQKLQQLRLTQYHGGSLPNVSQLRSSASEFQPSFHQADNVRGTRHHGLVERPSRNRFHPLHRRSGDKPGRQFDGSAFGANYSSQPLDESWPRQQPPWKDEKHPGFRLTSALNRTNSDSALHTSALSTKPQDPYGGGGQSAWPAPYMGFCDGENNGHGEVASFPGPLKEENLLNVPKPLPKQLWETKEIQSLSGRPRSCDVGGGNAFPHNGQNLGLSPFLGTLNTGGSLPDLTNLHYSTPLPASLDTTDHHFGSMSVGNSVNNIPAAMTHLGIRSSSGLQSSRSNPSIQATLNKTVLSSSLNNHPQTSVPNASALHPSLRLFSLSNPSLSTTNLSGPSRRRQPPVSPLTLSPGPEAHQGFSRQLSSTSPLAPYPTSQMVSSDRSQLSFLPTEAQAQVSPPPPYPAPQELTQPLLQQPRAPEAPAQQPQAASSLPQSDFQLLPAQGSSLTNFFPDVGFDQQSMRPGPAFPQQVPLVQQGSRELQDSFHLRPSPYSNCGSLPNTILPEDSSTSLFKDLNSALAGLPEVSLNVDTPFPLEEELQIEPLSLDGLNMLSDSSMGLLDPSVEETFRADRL
Sequence of UniProt P30281 (P30281 whole entry, looked up): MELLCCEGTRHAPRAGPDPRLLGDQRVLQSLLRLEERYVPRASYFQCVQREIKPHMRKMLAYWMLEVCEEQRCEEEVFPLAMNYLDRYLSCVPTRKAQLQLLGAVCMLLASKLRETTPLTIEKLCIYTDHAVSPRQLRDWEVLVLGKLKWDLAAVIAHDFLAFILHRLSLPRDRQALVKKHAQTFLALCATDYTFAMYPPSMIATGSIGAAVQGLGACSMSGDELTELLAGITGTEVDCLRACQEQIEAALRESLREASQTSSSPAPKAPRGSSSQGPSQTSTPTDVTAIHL
Sequence of UniProt Q9UNS2 (Q9UNS2 whole entry, looked up): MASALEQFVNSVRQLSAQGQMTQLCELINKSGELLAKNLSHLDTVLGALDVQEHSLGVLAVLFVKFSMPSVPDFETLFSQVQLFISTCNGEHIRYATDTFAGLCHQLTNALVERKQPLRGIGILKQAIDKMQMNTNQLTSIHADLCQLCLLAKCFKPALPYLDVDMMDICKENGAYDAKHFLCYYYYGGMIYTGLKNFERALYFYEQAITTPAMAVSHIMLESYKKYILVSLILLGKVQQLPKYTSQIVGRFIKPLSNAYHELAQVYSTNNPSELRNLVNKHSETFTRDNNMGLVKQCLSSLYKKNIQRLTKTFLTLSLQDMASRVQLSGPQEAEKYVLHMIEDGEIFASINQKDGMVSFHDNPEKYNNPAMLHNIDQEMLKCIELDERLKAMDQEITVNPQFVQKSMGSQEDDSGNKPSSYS
Sequence of UniProt Q70SY1 (Q70SY1 whole entry, looked up): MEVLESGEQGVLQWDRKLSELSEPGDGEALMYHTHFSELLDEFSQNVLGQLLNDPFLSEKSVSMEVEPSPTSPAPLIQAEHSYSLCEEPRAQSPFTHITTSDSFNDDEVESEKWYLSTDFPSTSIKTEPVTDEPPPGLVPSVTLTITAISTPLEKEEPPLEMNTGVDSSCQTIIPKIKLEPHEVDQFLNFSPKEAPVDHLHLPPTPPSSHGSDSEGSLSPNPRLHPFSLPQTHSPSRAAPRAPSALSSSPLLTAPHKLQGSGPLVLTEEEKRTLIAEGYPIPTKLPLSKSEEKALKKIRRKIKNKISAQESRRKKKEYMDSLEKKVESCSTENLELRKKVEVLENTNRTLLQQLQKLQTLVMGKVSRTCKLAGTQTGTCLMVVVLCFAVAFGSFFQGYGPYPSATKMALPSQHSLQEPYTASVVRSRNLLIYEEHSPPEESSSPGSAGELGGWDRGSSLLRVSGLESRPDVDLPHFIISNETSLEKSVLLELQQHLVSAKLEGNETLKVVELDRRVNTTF
Sequence of UniProt Q13901 (Q13901 whole entry, looked up): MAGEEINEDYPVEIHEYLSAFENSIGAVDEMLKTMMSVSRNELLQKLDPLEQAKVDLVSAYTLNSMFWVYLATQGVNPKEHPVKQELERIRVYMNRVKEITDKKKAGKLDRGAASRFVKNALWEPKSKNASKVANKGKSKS
Sequence of UniProt Q2TAC2 (Q2TAC2 whole entry, looked up): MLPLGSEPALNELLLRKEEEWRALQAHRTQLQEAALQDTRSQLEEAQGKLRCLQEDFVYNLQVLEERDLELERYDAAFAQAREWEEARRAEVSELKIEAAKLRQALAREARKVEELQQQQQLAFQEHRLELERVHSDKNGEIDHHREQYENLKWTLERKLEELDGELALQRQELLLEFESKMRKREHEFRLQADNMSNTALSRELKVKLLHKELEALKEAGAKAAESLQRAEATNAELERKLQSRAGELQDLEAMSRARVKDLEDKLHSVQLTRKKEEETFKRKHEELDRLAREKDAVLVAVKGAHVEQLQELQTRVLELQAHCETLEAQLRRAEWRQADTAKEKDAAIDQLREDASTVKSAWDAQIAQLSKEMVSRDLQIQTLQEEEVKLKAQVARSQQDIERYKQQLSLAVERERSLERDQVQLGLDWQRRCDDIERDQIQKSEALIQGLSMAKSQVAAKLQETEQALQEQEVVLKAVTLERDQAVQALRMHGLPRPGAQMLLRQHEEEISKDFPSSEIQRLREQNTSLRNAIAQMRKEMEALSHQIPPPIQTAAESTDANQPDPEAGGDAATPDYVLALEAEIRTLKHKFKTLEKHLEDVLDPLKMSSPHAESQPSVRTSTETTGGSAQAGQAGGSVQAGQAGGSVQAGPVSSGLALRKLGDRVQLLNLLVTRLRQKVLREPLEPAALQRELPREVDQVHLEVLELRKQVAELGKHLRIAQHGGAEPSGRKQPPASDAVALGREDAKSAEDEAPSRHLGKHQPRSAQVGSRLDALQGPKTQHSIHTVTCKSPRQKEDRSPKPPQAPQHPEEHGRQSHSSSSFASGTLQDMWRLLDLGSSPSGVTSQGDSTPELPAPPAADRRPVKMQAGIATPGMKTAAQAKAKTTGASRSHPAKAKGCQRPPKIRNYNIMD
Sequence of UniProt Q13286 (Q13286 whole entry, looked up): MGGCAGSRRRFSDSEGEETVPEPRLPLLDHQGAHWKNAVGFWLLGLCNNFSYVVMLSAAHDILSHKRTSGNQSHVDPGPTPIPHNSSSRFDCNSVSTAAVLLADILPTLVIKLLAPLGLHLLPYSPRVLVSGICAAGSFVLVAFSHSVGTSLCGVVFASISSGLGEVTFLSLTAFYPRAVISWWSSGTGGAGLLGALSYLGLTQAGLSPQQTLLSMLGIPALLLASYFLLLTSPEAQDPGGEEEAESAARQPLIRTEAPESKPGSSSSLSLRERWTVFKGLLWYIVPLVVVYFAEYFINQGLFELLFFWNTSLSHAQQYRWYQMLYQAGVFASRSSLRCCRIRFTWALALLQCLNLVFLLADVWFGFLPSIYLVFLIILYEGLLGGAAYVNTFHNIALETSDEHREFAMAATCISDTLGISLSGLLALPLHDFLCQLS
Sequence of UniProt P51795 (P51795 whole entry, looked up): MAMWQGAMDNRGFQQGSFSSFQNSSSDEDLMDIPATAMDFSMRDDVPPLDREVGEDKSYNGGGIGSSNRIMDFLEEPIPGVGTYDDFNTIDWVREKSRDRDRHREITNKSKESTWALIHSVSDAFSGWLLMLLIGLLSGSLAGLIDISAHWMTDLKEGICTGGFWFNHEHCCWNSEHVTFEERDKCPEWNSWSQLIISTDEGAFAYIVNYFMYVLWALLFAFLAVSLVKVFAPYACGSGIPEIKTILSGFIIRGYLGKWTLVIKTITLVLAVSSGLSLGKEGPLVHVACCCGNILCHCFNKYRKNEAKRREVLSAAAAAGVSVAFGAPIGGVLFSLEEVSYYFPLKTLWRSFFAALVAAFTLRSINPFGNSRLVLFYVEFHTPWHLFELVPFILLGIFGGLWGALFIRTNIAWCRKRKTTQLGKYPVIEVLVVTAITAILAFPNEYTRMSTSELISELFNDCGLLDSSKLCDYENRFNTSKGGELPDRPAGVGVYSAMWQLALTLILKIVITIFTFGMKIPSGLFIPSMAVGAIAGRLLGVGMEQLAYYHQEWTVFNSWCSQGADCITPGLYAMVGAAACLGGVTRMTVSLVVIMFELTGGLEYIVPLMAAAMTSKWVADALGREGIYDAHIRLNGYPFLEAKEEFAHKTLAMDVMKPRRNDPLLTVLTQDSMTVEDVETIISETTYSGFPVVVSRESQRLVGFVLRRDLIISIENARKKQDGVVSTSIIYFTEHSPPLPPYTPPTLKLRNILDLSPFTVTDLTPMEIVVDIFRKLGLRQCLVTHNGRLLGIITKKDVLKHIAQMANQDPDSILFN
Sequence of UniProt Q9NPF2 (Q9NPF2 whole entry, looked up): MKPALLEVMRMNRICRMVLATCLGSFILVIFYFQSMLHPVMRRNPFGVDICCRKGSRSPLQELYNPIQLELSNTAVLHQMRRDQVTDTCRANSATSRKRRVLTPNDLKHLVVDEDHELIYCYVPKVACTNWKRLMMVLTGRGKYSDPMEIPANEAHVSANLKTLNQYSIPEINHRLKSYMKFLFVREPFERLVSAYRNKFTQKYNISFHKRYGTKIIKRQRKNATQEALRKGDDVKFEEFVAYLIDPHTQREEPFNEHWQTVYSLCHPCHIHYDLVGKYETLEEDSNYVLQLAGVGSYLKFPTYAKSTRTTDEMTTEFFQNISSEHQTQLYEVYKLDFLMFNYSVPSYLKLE
Sequence of UniProt A8MTT3 (A8MTT3 whole entry, looked up): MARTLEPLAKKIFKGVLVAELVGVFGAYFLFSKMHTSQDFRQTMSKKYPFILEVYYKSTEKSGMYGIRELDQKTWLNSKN
Sequence of UniProt Q8N668 (Q8N668 whole entry, looked up): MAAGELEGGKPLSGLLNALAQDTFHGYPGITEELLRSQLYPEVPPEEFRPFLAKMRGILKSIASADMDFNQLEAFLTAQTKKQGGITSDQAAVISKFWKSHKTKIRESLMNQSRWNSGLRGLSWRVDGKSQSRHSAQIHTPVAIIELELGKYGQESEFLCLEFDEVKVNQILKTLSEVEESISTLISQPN

Compound in the assay: CNC(=O)c1ccc(Nc2ncc(C(F)(F)F)c(NCc3nccnc3N(C)S(C)(=O)=O)n2)cc1 [defactinib]
In words: log2 fold change, soluble protein after heating vs DMSO (PISA); higher = thermal stabilisation; K562 cells, 10 uM, 30 min; active = over 0.2 and 3.5 SD of the protein, either way, in both replicates (recomputed). A digest of the protocol: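 K562 cells at 2×10^6 cells/mL were exposed to 10 μM compound for 30 min, then aliquots were heated for 3 min across 48°C-58°C, pooled, and extracted in PBS containing 0.5% NP-40 at 4°C. The supernatant after 21,000xg for 90 min was taken as soluble protein and measured by TMTpro 16plex LC-MS/MS with channel sums equalised. Thermal stability is reported relative to control samples, with values from duplicates. Fold changes are given on a log2 scale.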
In the case of CLN3 (UniProt Q13286), the log2 fold change is -0.039.
Consider CRTC3 (UniProt Q6UUV7), for which the log2 fold change was 0.025.
CNOT4 isoform 9 (UniProt O95628): the log2 fold change is -0.129.
With CEBPZOS (UniProt A8MTT3), the log2 fold change was -0.012.
To CRTC2 (UniProt Q53ET0) belongs -0.218.
With CDCA2 (UniProt Q69YH5) the figure was -0.063; with CCDC82 (UniProt Q8N4S0), -0.09.
With CCND3 (UniProt P30281) the figure was -0.037; with CDC25B isoform 4 (UniProt P30305), -0.25; with CNN1 (UniProt P51911), -0.028.
Turning to COMMD1 (UniProt Q8N668), the log2 fold change was -0.151.
To COPS3 isoform 2 (UniProt Q9UNS2) belongs 0.109; to CCDC57 (UniProt Q2TAC2), 0.02; to CFAP47 (UniProt Q6ZTR5), -0.063.
With CHST11 (UniProt Q9NPF2) the figure was -0.003.
With CA1 (UniProt E5RIF9) the figure was -0.09; with CLINT1 (UniProt Q14677), -0.002.
With CLPTM1L (UniProt G5E9Z2), the log2 fold change was 0.002.
To C1D (UniProt Q13901) belongs 0.042.
In the case of CLCN5 isoform 2 (UniProt P51795), the log2 fold change was -0.033.
Consider CREB3L2 (UniProt Q70SY1), for which the log2 fold change is -0.039.
